The results in this text go back to PubChem BioAssay.

One experiment in a line: binders of probe aFGF2 on microarray, primary screen, stem cell growth factor project, biochemical, small-molecule microarray, fluorescence 635/667 (AID 1067).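 Further: measures binding of biotinylated aFGF2 protein to printed compounds on slides; z-score merges feature fluorescence and signal-to-noise across triplicate slides.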 Conditions: higher = more signal.
On to `COCCCNC(=O)[C@@]1(Sc2ccc(C)cc2)CC(=O)N(C2CCCCC2)[C@@H]1c1ccc(CO)cc1I`, for which the composite z-score was 0.0442. Same read-out and setting: in the case of `COCCOC(=O)N1C(=O)[C@@]2(c3cc(C#CC4(O)CCCCCC4)ccc31)[C@H](c1ccc(OCCO)cc1)N1[C@H](c3ccccc3)[C@H](c3ccccc3)OC(=O)[C@H]1[C@@H]2C(=O)N1CCCCCCC1` it was 0.466; in that of `C=CC[C@@]12N=C(c3ccc(OCCCO)cc3)O[C@@H]1c1ccccc1N(Cc1ccccc1)C2=O`, 0.302.

For the compound `C=C(CCCC)/C(=C/C[C@H](OC(C)=O)c1cccc(OCCO)c1)c1cc(C(=O)OC)ccc1OC`, the composite z-score is -0.0852.

Take `O=c1cccc(-c2ccccc2C(F)(F)F)o1`: the composite z-score worked out at 0.409. Take `COC(=O)[C@@]1(Cc2ccc(OC)cc2)[C@H]2c3cc(C(=O)N4CCCC4)n(CCc4ccc(OC)c(Br)c4)c3C[C@H]2CN1C(=O)c1ccccc1`: the composite z-score stood at 0.159. As for `COc1ccc(CCNC(=O)[C@@H]2c3ccccc3C(=O)N(CC34CC5CC(CC(C5)C3)C4)[C@H]2c2ccc(CO)cc2)cc1`, the composite z-score was found to be 0.257.

Compound `CCCCC(=C=CC[C@@H](O)c1cccc(OCCO)c1)CCO` yielded a composite z-score of -0.057.

`COC(=O)C1(CC(C)C)C=C2C(=C(C(C)C)C(=O)C2C)CN1` (stereo not drawn): the composite z-score was -0.0578.

On to `COCCOC(=O)N1C(=O)[C@@]2(c3cc(C#CCC(C(=O)OC)C(=O)OC)ccc31)[C@H](C(=O)N1CCCCCCC1)[C@H]1C(=O)O[C@H](c3ccccc3)[C@H](c3ccccc3)N1[C@@H]2c1ccccc1OCCO`, for which the composite z-score came to 0.825. `C=CCNC(=O)[C@H]1[C@@H]2C(=O)O[C@@H](c3ccccc3)[C@@H](c3ccccc3)N2[C@@H](c2ccc(O)cc2)[C@]12C(=O)Nc1ccc(C#CC3=CCCCC3)cc12` yielded a composite z-score of -0.0449. The same measure, in the same setting: in the case of `C=CCC(OC(C)=O)[C@@H]1[C@@H](N(Cc2ccc(-c3cccc(C(F)(F)F)c3)o2)C(=O)c2cccc3ccccc23)c2cc(OCCCO)ccc2N1C(=O)c1ccc2ccccc2n1` (stereo partly drawn) it was -0.0242; in that of `CCC[C@@H]1[C@@H](Sc2ccccc2)[C@@H](C(=O)O)[C@H](c2ccc(C)cc2)N1S(=O)(=O)c1ccc(C)cc1`, 0.0213.

The nature of another experiment: binders of probe aFGF10 on microarray, primary screen, stem cell growth factor project, biochemical, small-molecule microarray, fluorescence 635/667 (AID 1071).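 Further: score merges 667 nm spot intensity and signal to noise from triplicate slides.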 Conditions: higher = more signal.
Turning to `CC(=O)c1ccc(C(O)C2C=CC3C(=O)NC(=O)C3N2Nc2ccc(Cl)cc2Cl)cc1` (stereo not drawn), the composite z-score turned out to be 0.606. Still for that read-out and setting: in the case of `C=CCC(OC(C)=O)[C@@H]1[C@@H](N(Cc2cccc3ccccc23)C(=O)c2ccc(C)cc2)c2cc(OCCCO)ccc2N1C(=O)c1ccc2ccccc2n1` (stereo partly drawn) it was 0.238; in that of `COC(=O)[C@@H]1N=C(c2ccc(OCCCO)cc2)O[C@@H]1c1ccccc1CN=[N+]=[N-]`, -0.784.

With `COc1ccc([Si](C)(C)[C@@H]2[C@@H](CCO)O[C@]3(C(=O)N(Cc4ccccc4)c4ccc(N5C(=O)c6ccccc6Oc6ccccc65)cc43)[C@H]2C)cc1`, the composite z-score worked out at 0.379.

`COC(=O)[C@@]1(Cc2ccc(F)cc2)[C@H]2c3cc(C(=O)N(C)C)n(CCO)c3C[C@H]2CN1C(=O)c1ccccc1` registered a composite z-score of 0.429. Same read-out and setting: in the case of `CC(C)(C)N1CC=CC23O[C@@H]4/C=C\CCCOC(=O)C4[C@H]2C(=O)N(CCCCCCO)[C@@H]3C1=O` (stereo partly drawn) it was -0.056; in that of `C=C(CCCC)C(=O)CC[C@H](OC(C)=O)c1ccccc1OCCO`, 0.776; in that of `COCCOC(=O)N1C(=O)[C@@]2(c3cc(C#CCC(C(=O)OC)C(=O)OC)ccc31)[C@H](C(=O)N1CCc3cc(OC)c(OC)cc3C1)[C@H]1C(=O)O[C@H](c3ccccc3)[C@H](c3ccccc3)N1[C@@H]2c1ccc(O)cc1`, 0.858. Still for that read-out and setting: in the case of `O=C(NCCO)C1=C[C@H](Oc2ccccc2I)[C@@H](O)[C@H](NCc2ccc(F)cc2)C1` it was 1.38; in that of `C=CCC(OC(C)=O)[C@@H]1[C@@H](N(Cc2cccc3ccccc23)C(=O)c2ccc(-c3ccccc3)cc2)c2cc(OCCCO)ccc2N1C(=O)c1ccc2ccccc2n1` (stereo partly drawn), 0.0632. `COc1ccc([Si](C)(C)[C@H]2[C@H](CCO)O[C@@]3(C(=O)N(Cc4ccccc4)c4ccc(N(C=O)c5ccccc5)cc43)[C@@H]2C)cc1` had a composite z-score of 0.199. On the same count and under the same terms, the result for `CCCC[C@H]1OB(O)C[C@H]2C1=C(C)C[C@H]1C(=O)C=CC(=O)[C@H]12` reads 0.309.

For the compound `[N-]=[N+]=NCc1ccccc1[C@@H]1OC(c2ccc(OCCCO)cc2)=N[C@]1(Cc1ccccc1)C(=O)NCc1ccccc1`, the composite z-score is 0.22. Same read-out and setting: in the case of `COc1ccccc1CN1C(=O)c2ccccc2[C@](Cc2ccccc2I)(C(=O)NCCCN(C)C)[C@@H]1c1ccc(CO)cc1` it was 0.483. Still for that read-out and setting: the result for `CCCCCCc1nc(-c2ccc(OC)nc2)cc2c1[Si](C(C)C)(C(C)C)OC2` reads -0.0125.

Turning to `CC(=O)n1cc(C(O)C2C=CC3C(=O)N(c4ccccc4)C(=O)C3N2Nc2ccccc2F)c2ccccc21` (stereo not drawn), the composite z-score was -0.274. On the same count and under the same terms, in the case of `COc1ccc(NN2C(C(O)c3cc(C(F)(F)F)cc(C(F)(F)F)c3)C=CC3C(=O)N(C4CCCCC4)C(=O)C32)cc1` (stereo not drawn) it was 0.397; in that of `CC1CC/C=C\[C@H]2OC34C=CCN(c5ccc(Cl)cc5)C(=O)[C@H]3N(CCCO)C(=O)[C@]4(C)C2C(=O)O1` (stereo partly drawn), -1.11.

The compound `O=C1NC(=O)C2C1C=CC(C(O)c1cccc(O)c1)N2Nc1ccc(Cl)cc1Cl` (stereo not drawn) had a composite z-score of 0.0569. For the compound `CCc1cccc(NC(=O)O[C@H]2[C@H](OC(=O)Nc3ccc4c(c3)OCO4)[C@H](OC(=O)Nc3ccc4c(c3)OCO4)[C@@H](OC)O[C@@H]2CO)c1`, the composite z-score is 0.263. The same measure, in the same setting: in the case of `C[N+](C)(C)CCCCCCNC(=O)[C@@H]1C[C@@H]2C(=O)N[C@@H](Cc3ccccc3)C(=O)N2[C@@H]1c1ccc(O)cc1` it was 0.33; in that of `CCN(CC)c1ccc(N2CC=CC34O[C@@H]5C=CCOC(=O)[C@@H]5[C@H]3C(=O)N(CCCO)[C@@H]4C2=O)cc1` (stereo partly drawn), -0.679. The compound `COCCCNC(=O)[C@@]1(Sc2ccc(C)cc2)CC(=O)N(C2CCCCC2)[C@@H]1c1ccc(CO)cc1I` displayed a composite z-score of 0.655.

For the compound `COCCOC(=O)N1C(=O)[C@@]2(c3cc(C#CC4(O)CCCCCC4)ccc31)[C@H](c1ccc(OCCO)cc1)N1[C@H](c3ccccc3)[C@H](c3ccccc3)OC(=O)[C@H]1[C@@H]2C(=O)N1CCCCCCC1`, the composite z-score was 0.276. Same read-out and setting: the result for `C=CC[C@@]12N=C(c3ccc(OCCCO)cc3)O[C@@H]1c1ccccc1N(Cc1ccccc1)C2=O` reads 0.524; that for `C=C(CCCC)/C(=C/C[C@H](OC(C)=O)c1cccc(OCCO)c1)c1cc(C(=O)OC)ccc1OC`, -0.0418. Same read-out and setting: in the case of `O=c1cccc(-c2ccccc2C(F)(F)F)o1` it was -0.331; in that of `COC(=O)[C@@]1(Cc2ccc(OC)cc2)[C@H]2c3cc(C(=O)N4CCCC4)n(CCc4ccc(OC)c(Br)c4)c3C[C@H]2CN1C(=O)c1ccccc1`, 0.929.

For the compound `COc1ccc(CCNC(=O)[C@@H]2c3ccccc3C(=O)N(CC34CC5CC(CC(C5)C3)C4)[C@H]2c2ccc(CO)cc2)cc1`, the composite z-score was 0.239. Same read-out and setting: in the case of `CCCCC(=C=CC[C@@H](O)c1cccc(OCCO)c1)CCO` it was 0.601. The same measure, in the same setting: the result for `COC(=O)C1(CC(C)C)C=C2C(=C(C(C)C)C(=O)C2C)CN1` (stereo not drawn) reads -0.589.

Turning to `COCCOC(=O)N1C(=O)[C@@]2(c3cc(C#CCC(C(=O)OC)C(=O)OC)ccc31)[C@H](C(=O)N1CCCCCCC1)[C@H]1C(=O)O[C@H](c3ccccc3)[C@H](c3ccccc3)N1[C@@H]2c1ccccc1OCCO`, the composite z-score amounted to 0.481. Regarding `C=CCNC(=O)[C@H]1[C@@H]2C(=O)O[C@@H](c3ccccc3)[C@@H](c3ccccc3)N2[C@@H](c2ccc(O)cc2)[C@]12C(=O)Nc1ccc(C#CC3=CCCCC3)cc12`, the composite z-score turned out to be 0.447. Still for that read-out and setting: the result for `C=CCC(OC(C)=O)[C@@H]1[C@@H](N(Cc2ccc(-c3cccc(C(F)(F)F)c3)o2)C(=O)c2cccc3ccccc23)c2cc(OCCCO)ccc2N1C(=O)c1ccc2ccccc2n1` (stereo partly drawn) reads 0.232; that for `CCC[C@@H]1[C@@H](Sc2ccccc2)[C@@H](C(=O)O)[C@H](c2ccc(C)cc2)N1S(=O)(=O)c1ccc(C)cc1`, 0.894.
